According to PubChem BioAssay (EPA / NIEHS):
Activity calls are given as the source filed them. Rule for the calls: active = hit-call score of the fitted dose curve at least 0.9, where 1 is the maximum; inactive = score below 0.9.

Experiments:
Conditions in all cases: mRNA level, 48 h; actives raise or lower the signal
[1] = read-out: Glutathione S-Transferase (GSTA2), GSTA2 (gene 2939); assay: LTEA_HepaRG_GSTA2: Life Technologies and Expression Analysis (LTEA) Assay for Glutathione S-Transferase (GSTA2) using HepaRG (AID 2283497)
Procedure, shortened: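 qRT-PCR readout of GSTA2 transcript, normalized to three housekeeping genes, fitted bidirectionally against 0.5% DMSO baseline. Differentiated HepaRG cells received compound for 48 h at 8 concentrations (top 100 uM, half-log steps).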

[2] = read-out: Glutamate-cysteine ligase catalytic (GCLC), GCLC (gene 2729); assay: LTEA_HepaRG_GCLC: Life Technologies and Expression Analysis (LTEA) Assay for Glutamate-cysteine ligase catalytic (GCLC) using HepaRG (AID 2283498)
Procedure, shortened: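 HepaRG, 48 h exposure, 8-pt half-log series from 100 uM, 0.5% DMSO vehicle; TaqMan qRT-PCR for GCLC mRNA, housekeeping-normalized; bidirectional curve fit vs DMSO baseline.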

[3] = read-out: growth arrest and DNA damage 45 (GADD45G), GADD45G (gene 10912); assay: LTEA_HepaRG_GADD45G: Life Technologies and Expression Analysis (LTEA) Assay for growth arrest and DNA damage 45 (GADD45G) using HepaRG (AID 2283499)
Procedure, shortened: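 Differentiated human HepaRG cells, 48 h post-plating, exposed 48 h in serum-free induction medium to 8 half-log concentrations (top 100 uM, 0.5% DMSO) in duplicate. GADD45G mRNA measured by Fluidigm TaqMan qRT-PCR, normalized to ACTB, GAPDH, POLR2A; bidirectional fit versus DMSO.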

[4] = read-out: Glutamate-cysteine ligase regulatory (GCLM), GCLM (gene 2730); assay: LTEA_HepaRG_GCLM: Life Technologies and Expression Analysis (LTEA) Assay for Glutamate-cysteine ligase regulatory (GCLM) using HepaRG (AID 2283500)
Procedure, shortened: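 Endpoint is GCLM transcript level by qRT-PCR, normalized to three housekeeping genes, after 48 h chemical exposure of human HepaRG cells (0.5% DMSO vehicle, top 100 uM, half-log dilutions). Fitting was bidirectional relative to DMSO.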

[5] = read-out: Glutathione S-transferase M3 (GSTM3), GSTM3 (gene 2947); assay: LTEA_HepaRG_GSTM3: Life Technologies and Expression Analysis (LTEA) Assay for Glutathione S-transferase M3 (GSTM3) using HepaRG (AID 2283501)
Procedure, shortened: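 Differentiated human HepaRG cells were exposed in duplicate for 48 h in serum-free induction medium, 8 points from 100 uM top in half-log steps, 0.5% DMSO. GSTM3 mRNA was measured by TaqMan qRT-PCR, normalized to ACTB, GAPDH and POLR2A; bidirectional fit versus DMSO.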

[6] = read-out: Heat shock 70 kDa protein 1 (HSPA1A), gene 3303; assay: LTEA_HepaRG_HSPA1A: Life Technologies and Expression Analysis (LTEA) Assay for Heat shock 70 kDa protein 1 (HSPA1A) using HepaRG (AID 2283502)
Procedure, shortened: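 Cells were plated and cultured for 48 h, then switched to serum-free induction medium. Chemicals were added at eight half-log concentrations up to 100 uM for 48 h. RNA was then isolated and HSPA1A measured by qRT-PCR with bidirectional curve fitting against DMSO.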

[7] = read-out: Hypoxia-inducible factor 1-alpha (Homo sapiens) (UniProt Q16665); assay: LTEA_HepaRG_HIF1A: Life Technologies and Expression Analysis (LTEA) Assay for Hypoxia-inducible factor 1 (HIF1A) Trancription factor using HepaRG (AID 2283503)
Procedure, shortened: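 HIF1A transcript level read by qRT-PCR (ACTB, GAPDH, POLR2A normalization) after 48 h chemical exposure of HepaRG cultures. Eight half-log concentrations, top 100 uM, 0.5% DMSO vehicle, duplicates; bidirectional curve fit against DMSO baseline.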

[8] = read-out: HGF (gene 3082); assay: LTEA_HepaRG_HGF: Life Technologies and Expression Analysis (LTEA) Assay for Hepatocyte Growth Facto (HGF) using HepaRG (AID 2283505)
Procedure, shortened: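 Differentiated HepaRG cells in serum-free induction medium exposed 48 h in duplicate, 8 half-log concentrations from 100 uM in 0.5% DMSO. HGF mRNA by qRT-PCR, normalised to ACTB, GAPDH, POLR2A; bidirectional fitting.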

[9] = read-out: Insulin Like Growth Factor 1 (IGF1), IGF1 (gene 3479); assay: LTEA_HepaRG_IGF1: Life Technologies and Expression Analysis (LTEA) Assay for Insulin Like Growth Factor 1 (IGF1) using HepaRG (AID 2283506)
Procedure, shortened: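 Cells are thawed, plated and cultured 48 h, then exposed in duplicate to chemical (highest 100 uM, half-log steps, 0.5% DMSO) for another 48 h. Total RNA is analysed by Fluidigm qRT-PCR for IGF1 expression relative to vehicle.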

Measured: AC50

Sequence of Hypoxia-inducible factor 1-alpha (Homo sapiens) (Q16665 whole entry, looked up): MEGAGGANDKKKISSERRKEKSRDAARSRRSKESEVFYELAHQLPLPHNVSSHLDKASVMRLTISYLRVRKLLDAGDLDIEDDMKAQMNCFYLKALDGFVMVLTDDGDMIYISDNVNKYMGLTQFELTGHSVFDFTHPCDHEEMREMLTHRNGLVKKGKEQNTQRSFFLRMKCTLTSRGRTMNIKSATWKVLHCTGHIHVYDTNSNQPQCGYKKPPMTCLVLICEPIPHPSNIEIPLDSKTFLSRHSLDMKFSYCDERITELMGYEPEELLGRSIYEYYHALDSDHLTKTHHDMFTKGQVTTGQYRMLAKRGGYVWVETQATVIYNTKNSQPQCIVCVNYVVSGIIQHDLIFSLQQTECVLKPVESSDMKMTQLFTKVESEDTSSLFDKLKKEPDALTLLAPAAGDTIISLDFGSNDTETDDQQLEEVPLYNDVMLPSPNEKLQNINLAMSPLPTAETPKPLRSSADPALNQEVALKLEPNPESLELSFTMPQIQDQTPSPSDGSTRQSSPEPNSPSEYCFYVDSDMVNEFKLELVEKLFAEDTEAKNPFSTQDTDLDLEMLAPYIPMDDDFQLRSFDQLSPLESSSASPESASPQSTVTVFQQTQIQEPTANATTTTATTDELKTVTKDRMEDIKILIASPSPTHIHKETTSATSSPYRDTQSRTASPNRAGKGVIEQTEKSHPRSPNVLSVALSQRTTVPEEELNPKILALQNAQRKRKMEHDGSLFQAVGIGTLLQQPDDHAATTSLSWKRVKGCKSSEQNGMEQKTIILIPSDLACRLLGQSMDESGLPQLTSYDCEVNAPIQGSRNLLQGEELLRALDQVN

Cc1ccccc1O
inactive: [1] | [2] | [3] | [4] | [5] | [6] | [7] | [8] | [9]

c1cc2ccc3cccc4ccc(c1)c2c34
inactive: [1] | [2] | [3] | [4] | [5] | [6] | [7] | [8] | [9]

CCCCCCCCCc1ccc(O)cc1
inactive: [1] | [2] | [3] | [4] | [5] | [6] | [7] | [8] | [9]

CCOP(=S)(OCC)SCSC(C)(C)C
inactive: [1] | [2] | [3] | [4] | [5] | [6] | [7] | [8] | [9]

O=S(=O)(O)C(F)(F)C(F)(F)C(F)(F)C(F)(F)F
inactive: [1] | [2] | [3] | [4] | [5] | [6] | [7] | [8] | [9]

COS(=O)(=O)OC
inactive: [1] | [2] | [3] | [4] | [5] | [6] | [7] | [8] | [9]

c1ccc(-c2ccccc2)cc1
inactive: [1] | [2] | [3] | [4] | [5] | [6] | [7] | [8] | [9]

O=C(N[C@H]1CN2CCC1CC2)c1cc2ccoc2cn1
inactive: [1] | [2] | [3] | [4] | [5] | [6] | [7] | [8] | [9]

CCCCCCOC(=O)c1ccccc1C(=O)OCCCCCC
inactive: [1] | [2] | [3] | [4] | [5] | [6] | [7] | [8] | [9]

CCSC(=O)N(CC)C1CCCCC1
inactive: [1] | [2] | [4] | [5] | [6] | [7] | [8] | [9]

Nn1cnnc1
inactive: [1] | [2] | [3] | [4] | [5] | [6] | [7] | [8] | [9]

ClC(Cl)=C(c1ccc(Cl)cc1)c1ccc(Cl)cc1
active: [9] 50 µM
inactive: [1] | [2] | [3] | [4] | [5] | [6] | [7] | [8]

N#Cc1ccc(N(CC(N)=O)CC(F)(F)F)cc1C(F)(F)F
inactive: [1] | [2] | [3] | [4] | [5] | [6] | [7] | [8] | [9]

CC1=C2C[C@H]3[C@@H](CC=C4C[C@@H](O)CC[C@@]43C)[C@@H]2CC[C@]12O[C@@H]1C[C@H](C)CN[C@H]1[C@H]2C
inactive: [1] | [2] | [3] | [4] | [5] | [6] | [7] | [8] | [9]

O=NN(c1ccccc1)c1ccccc1
inactive: [1] | [2] | [3] | [4] | [5] | [6] | [7] | [8] | [9]

CCCCCCCCOC(=O)c1ccccc1C(=O)OCCCCCCCC
inactive: [1] | [2] | [3] | [4] | [5] | [6] | [7] | [8] | [9]

C1CC2OC2CC1C1CO1 (stereo not given)
inactive: [1] | [2] | [3] | [4] | [5] | [6] | [7] | [8] | [9]

C[C@]12CCC(=O)C=C1CC[C@@H]1[C@@H]2CC[C@]2(C)C(=O)CC[C@@H]12
active: [9] 50 µM
inactive: [1] | [2] | [4] | [5] | [6] | [8]

Cc1cccc(C)c1N
inactive: [1] | [2] | [3] | [4] | [5] | [6] | [7] | [8] | [9]

Nc1ccc(-c2ccc(N)cc2)cc1
inactive: [1] | [2] | [3] | [4] | [5] | [6] | [7] | [8] | [9]

Oc1ccc(C(c2ccc(O)cc2)(C(F)(F)F)C(F)(F)F)cc1
inactive: [2] | [3] | [4] | [5] | [8] | [9]
active: [1] 79.5 µM | [6] 72.8 µM | [7] 83.5 µM

O=C(O)C(F)(F)C(F)(F)C(F)(F)C(F)(F)C(F)(F)C(F)(F)C(F)(F)C(F)(F)F
active: [1] 86.8 µM | [2] 75.3 µM | [3] 85.6 µM | [4] 77 µM | [8] 50 µM | [9] 77 µM
inactive: [5] | [7]

Cc1ccccc1[N+](=O)[O-]
inactive: [1] | [2] | [3] | [4] | [5] | [6] | [7] | [8] | [9]

Clc1ccc(C(c2ccccc2Cl)C(Cl)(Cl)Cl)cc1 (stereo not given)
inactive: [1] | [2] | [4] | [5] | [7] | [8]
active: [3] 90 µM | [6] 12 µM | [9] 31.3 µM

CCC(=O)O[C@H]1CC[C@H]2[C@@H]3CCC4=CC(=O)CC[C@]4(C)[C@H]3CC[C@]12C
inactive: [1] | [2] | [3] | [4] | [5] | [6] | [7] | [8] | [9]

Cc1ccc(O)c(C)c1
inactive: [1] | [2] | [3] | [4] | [5] | [6] | [7] | [8] | [9]
